Results published in the supplement of paper PMC10849652.
About 8,800 targets were measured; listed, in parts, are those with a hit and a random draw of the rest. About 0.5% of all pairs of compound and target were hits.

How the values were obtained:
Assay in all cases: log2 fold change, soluble protein after heating vs DMSO (PISA); higher = thermal stabilisation; K562 lysate, 10 uM; active = over 0.2 and 3.5 SD of the protein, either way, in both replicates (recomputed)
lapatinib = compound: CS(=O)(=O)CCNCc1ccc(-c2ccc3ncnc(Nc4ccc(OCc5cccc(F)c5)c(Cl)c4)c3c2)o1 [lapatinib]
Summary of the method: (§1)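 The values are log-two fold changes in thermal stability compared with solvent controls and come from duplicates. They were obtained by TMTpro 16plex LC-MS/MS, with channel sums equalised, on the supernatant after 21,000xg for 90 min. That supernatant came from crude K562 extract at 1 mg/mL protein treated with 10 μM compound for 30 min, heated for 3 min across 48°C-58°C, pooled and brought to 0.5% NP-40 at 4°C.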

pictilisib = compound: CS(=O)(=O)N1CCN(Cc2cc3nc(-c4cccc5[nH]ncc45)nc(N4CCOCC4)c3s2)CC1 [pictilisib]
Summary of the method: as §1

crizotinib = compound: C[C@@H](Oc1cc(-c2cnn(C3CCNCC3)c2)cnc1N)c1c(Cl)ccc(F)c1Cl [crizotinib]
Summary of the method: as §1

[1] = compound: C[C@H](C1=CC=C(C=C1)C(=O)NC2=C3C=CNC3=NC=C2)N
Summary of the method: as §1

duvelisib = compound: C[C@H](Nc1ncnc2nc[nH]c12)c1cc2cccc(Cl)c2c(=O)n1-c1ccccc1 [duvelisib]
Summary of the method: as §1

gandotinib = compound: Cc1cc(Nc2cc(CN3CCOCC3)c3nc(C)c(Cc4ccc(Cl)cc4F)n3n2)n[nH]1 [gandotinib]
Summary of the method: as §1

tozasertib = compound: Cc1cc(Nc2cc(N3CCN(C)CC3)nc(Sc3ccc(NC(=O)C4CC4)cc3)n2)n[nH]1 [tozasertib]
Summary of the method: as §1

doramapimod = compound: Cc1ccc(-n2nc(C(C)(C)C)cc2NC(=O)Nc2ccc(OCCN3CCOCC3)c3ccccc23)cc1 [doramapimod]
Summary of the method: as §1

bafetinib = compound: Cc1ccc(NC(=O)c2ccc(CN3CC[C@H](N(C)C)C3)c(C(F)(F)F)c2)cc1Nc1nccc(-c2cncnc2)n1 [bafetinib]
Summary of the method: as §1

[2] = compound: Cc1cccc(CC(=O)N2CCc3c2ccc(-c2cn(C)c4ncnc(N)c24)c3F)n1
Summary of the method: as §1

nilotinib = compound: Cc1cn(-c2cc(NC(=O)c3ccc(C)c(Nc4nccc(-c5cccnc5)n4)c3)cc(C(F)(F)F)c2)cn1 [nilotinib]
Summary of the method: as §1

[3] = compound: Cc1nc(Nc2n[nH]c3c2CN(C(=O)N[C@H](CN(C)C)c2ccccc2)C3(C)C)c2sccc2n1
Summary of the method: as §1

dasatinib = compound: Cc1nc(Nc2ncc(C(=O)Nc3c(C)cccc3Cl)s2)cc(N2CCN(CCO)CC2)n1 [dasatinib]
Summary of the method: as §1

[4] = compound: Cc1ncc(-c2ccnc(Nc3ccc(S(C)(=O)=O)cc3)n2)n1C(C)C
Summary of the method: as §1

[5] = compound: Cn1cc(-c2ccc3c(c2)CCN3C(=O)Cc2cccc(C(F)(F)F)c2)c2c(N)ncnc21
Summary of the method: as §1

quisinostat = compound: Cn1cc(CNCC2CCN(c3ncc(C(=O)NO)cn3)CC2)c2ccccc21 [quisinostat]
Summary of the method: as §1

tipifarnib = compound: Cn1cncc1[C@@](N)(c1ccc(Cl)cc1)c1ccc2c(c1)c(-c1cccc(Cl)c1)cc(=O)n2C [tipifarnib]
Summary of the method: as §1

[6] = compound: NC(=O)Nc1cc(-c2cccc(F)c2)sc1C(=O)N[C@H]1CCCNC1
Summary of the method: as §1

[7] = compound: NC(=O)c1cnc(N[C@@H]2CCCC[C@@H]2N)nc1Nc1cccc(-n2nccn2)c1
Summary of the method: as §1

[8] = compound: NC1(c2ccc(-c3nc4ccn5c(=O)[nH]nc5c4cc3-c3ccccc3)cc2)CCC1
Summary of the method: as §1

Measured: log2 fold change

ZBTB33 (UniProt Q86T24)
UniProt Q86T24, sequence (Q86T24 whole entry, looked up): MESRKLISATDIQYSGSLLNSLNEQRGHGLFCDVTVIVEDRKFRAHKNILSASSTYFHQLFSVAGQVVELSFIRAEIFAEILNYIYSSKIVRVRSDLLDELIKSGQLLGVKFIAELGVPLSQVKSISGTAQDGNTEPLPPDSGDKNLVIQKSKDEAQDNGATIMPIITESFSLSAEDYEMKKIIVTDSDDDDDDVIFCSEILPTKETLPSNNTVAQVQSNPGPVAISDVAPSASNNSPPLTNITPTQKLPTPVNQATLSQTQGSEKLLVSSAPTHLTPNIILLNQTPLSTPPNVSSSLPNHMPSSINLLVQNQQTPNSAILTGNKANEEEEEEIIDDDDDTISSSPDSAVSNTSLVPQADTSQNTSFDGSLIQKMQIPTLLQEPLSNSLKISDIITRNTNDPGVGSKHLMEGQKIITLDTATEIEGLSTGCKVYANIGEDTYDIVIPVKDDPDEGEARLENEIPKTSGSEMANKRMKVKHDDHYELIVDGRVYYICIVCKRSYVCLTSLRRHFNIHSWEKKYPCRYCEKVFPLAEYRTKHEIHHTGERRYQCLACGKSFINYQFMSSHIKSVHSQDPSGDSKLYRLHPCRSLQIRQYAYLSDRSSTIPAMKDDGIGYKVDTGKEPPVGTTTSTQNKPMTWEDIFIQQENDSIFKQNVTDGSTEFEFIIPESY
inactive: lapatinib 0.047 | pictilisib 0.149 | crizotinib -0.111 | [1] -0.165 | duvelisib -0.041 | gandotinib 0.028 | tozasertib 0.048 | doramapimod 0.022 | bafetinib 0.046 | [2] 0.048 | nilotinib -0.009 | [3] 0.084 | dasatinib -0.06 | [4] -0.052 | [5] 0.029 | quisinostat -0.08 | tipifarnib -0.083 | [6] 0.133 | [7] 0 | [8] -0.035

WDR7 (UniProt Q9Y4E6)
inactive: lapatinib -0.029 | pictilisib -0.037 | crizotinib -0.058 | [1] -0.076 | duvelisib -0.008 | gandotinib 0.014 | tozasertib -0.012 | doramapimod 0.043 | bafetinib -0.04 | [2] 0.085 | nilotinib 0.001 | [3] -0.018 | dasatinib -0.088 | [4] -0.011 | [5] 0.003 | quisinostat -0.016 | tipifarnib -0.032 | [6] 0.014 | [7] 0.007 | [8] -0.03

VPS13C (UniProt Q709C8)
inactive: lapatinib -0.008 | pictilisib 0.023 | crizotinib 0.003 | [1] -0.065 | duvelisib 0.021 | gandotinib -0.055 | tozasertib 0.052 | doramapimod -0.006 | bafetinib -0.054 | [2] 0.213 | nilotinib 0.138 | [3] 0.043 | dasatinib -0.011 | [4] -0.069 | [5] -0.039 | quisinostat -0.034 | tipifarnib -0.177 | [6] -0.009 | [7] -0.028 | [8] -0.05

XPNPEP1 isoform 3 (UniProt Q9NQW7)
inactive: lapatinib -0.017 | pictilisib -0.02 | crizotinib -0.008 | [1] 0.001 | duvelisib 0.049 | gandotinib 0.002 | tozasertib -0.024 | doramapimod -0.003 | bafetinib -0.021 | [2] 0.018 | nilotinib 0.022 | [3] 0.016 | dasatinib -0.049 | [4] -0.004 | [5] 0.014 | quisinostat 0.024 | tipifarnib 0.011 | [6] 0.007 | [7] -0.005 | [8] -0.023

XPO6 (UniProt Q96QU8)
inactive: lapatinib -0.012 | pictilisib -0.069 | crizotinib -0.086 | [1] -0.158 | duvelisib 0.06 | gandotinib 0.005 | tozasertib 0.072 | doramapimod 0.034 | bafetinib -0.105 | [2] 0.175 | nilotinib 0.005 | [3] 0.027 | dasatinib -0.008 | [4] -0.054 | [5] -0.026 | quisinostat -0.123 | tipifarnib -0.018 | [6] 0.078 | [7] 0.033 | [8] -0.04

YTHDC2 (UniProt Q9H6S0)
inactive: lapatinib -0.029 | pictilisib -0.007 | crizotinib -0.042 | [1] 0.023 | duvelisib 0.032 | gandotinib -0.013 | tozasertib -0.03 | doramapimod 0.007 | bafetinib -0.022 | [2] -0.066 | nilotinib 0.006 | [3] -0.001 | dasatinib -0.043 | [4] 0.03 | [5] 0.03 | quisinostat -0.046 | tipifarnib 0.022 | [6] 0.06 | [7] -0.007 | [8] -0.054

VCPIP1 (UniProt Q96JH7)
UniProt Q96JH7, sequence (Q96JH7 whole entry, looked up): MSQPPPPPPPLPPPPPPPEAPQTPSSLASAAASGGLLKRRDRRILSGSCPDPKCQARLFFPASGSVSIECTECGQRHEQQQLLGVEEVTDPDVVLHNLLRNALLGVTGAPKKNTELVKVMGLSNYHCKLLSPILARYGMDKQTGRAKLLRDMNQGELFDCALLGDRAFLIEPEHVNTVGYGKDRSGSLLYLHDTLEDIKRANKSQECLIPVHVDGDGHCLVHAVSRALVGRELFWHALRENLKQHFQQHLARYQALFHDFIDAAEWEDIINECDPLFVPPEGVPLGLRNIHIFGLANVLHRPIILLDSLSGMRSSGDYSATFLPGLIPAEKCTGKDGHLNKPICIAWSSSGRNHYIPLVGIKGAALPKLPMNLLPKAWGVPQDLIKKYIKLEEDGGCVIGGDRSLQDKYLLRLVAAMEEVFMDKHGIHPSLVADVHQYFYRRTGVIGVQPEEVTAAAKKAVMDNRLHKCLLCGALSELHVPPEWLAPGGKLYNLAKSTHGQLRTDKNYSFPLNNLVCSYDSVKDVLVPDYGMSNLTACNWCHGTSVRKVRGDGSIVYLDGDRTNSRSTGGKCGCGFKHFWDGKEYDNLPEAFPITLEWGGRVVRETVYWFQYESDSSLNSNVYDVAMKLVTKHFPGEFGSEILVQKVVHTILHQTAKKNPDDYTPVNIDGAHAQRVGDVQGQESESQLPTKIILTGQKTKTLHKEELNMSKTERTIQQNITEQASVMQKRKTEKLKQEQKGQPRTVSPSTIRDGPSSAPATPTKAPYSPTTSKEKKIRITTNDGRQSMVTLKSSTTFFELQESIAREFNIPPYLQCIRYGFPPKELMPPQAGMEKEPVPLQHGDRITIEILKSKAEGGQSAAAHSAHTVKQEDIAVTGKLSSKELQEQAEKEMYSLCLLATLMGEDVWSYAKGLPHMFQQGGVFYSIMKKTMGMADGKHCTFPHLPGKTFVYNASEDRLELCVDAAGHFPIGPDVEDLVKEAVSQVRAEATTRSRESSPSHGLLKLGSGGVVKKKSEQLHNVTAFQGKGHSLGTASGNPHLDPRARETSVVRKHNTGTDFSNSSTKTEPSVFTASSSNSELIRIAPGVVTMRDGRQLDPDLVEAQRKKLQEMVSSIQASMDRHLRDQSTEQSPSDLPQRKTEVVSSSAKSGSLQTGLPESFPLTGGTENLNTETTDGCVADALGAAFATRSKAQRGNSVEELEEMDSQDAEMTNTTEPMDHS
inactive: lapatinib -0.061 | pictilisib -0.053 | crizotinib -0.052 | [1] -0.059 | duvelisib -0.002 | gandotinib -0.038 | tozasertib -0.028 | doramapimod 0.025 | bafetinib -0.043 | [2] 0.1 | nilotinib -0.006 | [3] 0.044 | dasatinib -0.045 | [4] -0.025 | [5] 0.016 | quisinostat -0.046 | tipifarnib 0.011 | [6] 0.031 | [7] 0.029 | [8] -0.059

WDR77 (UniProt Q9BQA1)
inactive: lapatinib 0.012 | pictilisib 0.016 | crizotinib -0.027 | [1] 0.014 | duvelisib 0.119 | gandotinib -0.037 | tozasertib -0.005 | doramapimod 0.008 | bafetinib -0.024 | [2] -0.047 | nilotinib 0.056 | [3] 0.028 | dasatinib 0.093 | [4] 0 | [5] -0.013 | quisinostat 0.014 | tipifarnib 0.048 | [6] 0.006 | [7] -0.008 | [8] 0.039

WDR62 isoform 4 (UniProt O43379)
inactive: lapatinib -0.025 | pictilisib 0.028 | crizotinib -0.048 | [1] -0.021 | duvelisib 0.006 | gandotinib -0.032 | tozasertib 0.034 | doramapimod 0.038 | bafetinib -0.05 | [2] 0.08 | nilotinib -0.001 | [3] 0.003 | dasatinib -0.026 | [4] 0 | [5] 0.022 | quisinostat -0.103 | tipifarnib -0.051 | [6] 0.031 | [7] -0.02 | [8] -0.031

YLPM1 (UniProt P49750)
UniProt P49750, sequence (P49750 whole entry, looked up): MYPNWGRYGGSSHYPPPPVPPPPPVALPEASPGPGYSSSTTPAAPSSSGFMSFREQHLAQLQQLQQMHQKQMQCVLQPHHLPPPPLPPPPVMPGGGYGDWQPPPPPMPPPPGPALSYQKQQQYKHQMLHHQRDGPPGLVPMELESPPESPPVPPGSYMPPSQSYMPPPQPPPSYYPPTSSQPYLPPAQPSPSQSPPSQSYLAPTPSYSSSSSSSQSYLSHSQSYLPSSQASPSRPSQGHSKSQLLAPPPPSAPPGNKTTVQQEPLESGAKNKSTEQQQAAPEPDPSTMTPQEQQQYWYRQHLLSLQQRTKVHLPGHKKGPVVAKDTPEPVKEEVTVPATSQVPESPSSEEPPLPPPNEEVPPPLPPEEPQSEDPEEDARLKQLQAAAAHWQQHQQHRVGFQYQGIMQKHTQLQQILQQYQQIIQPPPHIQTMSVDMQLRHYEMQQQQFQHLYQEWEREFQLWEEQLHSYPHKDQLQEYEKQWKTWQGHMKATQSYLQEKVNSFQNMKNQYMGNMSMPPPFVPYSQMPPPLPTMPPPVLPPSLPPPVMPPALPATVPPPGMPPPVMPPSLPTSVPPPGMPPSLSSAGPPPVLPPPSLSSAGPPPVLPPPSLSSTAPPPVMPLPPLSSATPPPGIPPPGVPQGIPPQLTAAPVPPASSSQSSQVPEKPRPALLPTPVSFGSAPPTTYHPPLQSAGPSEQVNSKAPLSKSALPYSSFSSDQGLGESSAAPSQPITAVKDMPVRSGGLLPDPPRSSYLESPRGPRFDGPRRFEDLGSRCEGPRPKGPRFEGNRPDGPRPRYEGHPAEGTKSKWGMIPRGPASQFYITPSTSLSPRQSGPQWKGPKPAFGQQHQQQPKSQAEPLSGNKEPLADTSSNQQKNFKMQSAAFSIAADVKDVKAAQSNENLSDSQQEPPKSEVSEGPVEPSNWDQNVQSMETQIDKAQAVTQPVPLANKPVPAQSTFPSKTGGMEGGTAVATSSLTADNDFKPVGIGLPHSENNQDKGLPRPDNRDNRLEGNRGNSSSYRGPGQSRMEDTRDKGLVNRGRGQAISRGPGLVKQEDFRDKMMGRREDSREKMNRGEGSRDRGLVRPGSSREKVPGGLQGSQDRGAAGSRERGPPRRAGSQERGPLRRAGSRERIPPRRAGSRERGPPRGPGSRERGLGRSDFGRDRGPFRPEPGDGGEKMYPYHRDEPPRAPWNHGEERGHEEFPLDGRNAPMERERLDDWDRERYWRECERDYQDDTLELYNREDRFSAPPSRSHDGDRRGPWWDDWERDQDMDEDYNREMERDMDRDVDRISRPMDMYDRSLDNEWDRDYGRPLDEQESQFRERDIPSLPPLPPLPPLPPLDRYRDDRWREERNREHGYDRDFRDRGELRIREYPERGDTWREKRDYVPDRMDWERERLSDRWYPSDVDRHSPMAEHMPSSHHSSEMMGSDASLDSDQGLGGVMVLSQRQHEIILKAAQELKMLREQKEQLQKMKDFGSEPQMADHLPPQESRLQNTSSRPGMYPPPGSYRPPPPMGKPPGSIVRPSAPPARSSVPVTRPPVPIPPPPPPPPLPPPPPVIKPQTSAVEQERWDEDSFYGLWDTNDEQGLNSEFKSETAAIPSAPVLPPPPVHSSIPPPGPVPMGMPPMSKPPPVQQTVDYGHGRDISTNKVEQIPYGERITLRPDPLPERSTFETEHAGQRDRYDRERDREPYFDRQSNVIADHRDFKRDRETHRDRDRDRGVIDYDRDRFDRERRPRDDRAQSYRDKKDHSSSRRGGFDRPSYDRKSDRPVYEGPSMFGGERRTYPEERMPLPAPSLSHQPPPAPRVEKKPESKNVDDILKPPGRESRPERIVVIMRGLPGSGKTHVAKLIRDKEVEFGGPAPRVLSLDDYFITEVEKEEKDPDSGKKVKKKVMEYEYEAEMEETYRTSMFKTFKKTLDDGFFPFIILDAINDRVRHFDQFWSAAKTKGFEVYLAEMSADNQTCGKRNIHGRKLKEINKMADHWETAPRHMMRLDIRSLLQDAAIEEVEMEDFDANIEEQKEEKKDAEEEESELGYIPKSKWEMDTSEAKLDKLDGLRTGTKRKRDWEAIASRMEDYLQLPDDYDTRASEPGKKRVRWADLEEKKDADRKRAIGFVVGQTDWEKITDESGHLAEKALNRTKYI
inactive: lapatinib 0.031 | pictilisib -0.019 | crizotinib 0.064 | [1] 0.147 | duvelisib 0.009 | gandotinib -0.067 | tozasertib 0.017 | doramapimod -0.042 | bafetinib -0.09 | [2] -0.054 | nilotinib -0.023 | [3] -0.192 | dasatinib 0.018 | [5] 0.021 | quisinostat -0.015 | tipifarnib -0.011 | [6] 0.033 | [7] 0.041 | [8] -0.013
active: [4] -0.384

USP9X (UniProt Q93008)
inactive: lapatinib -0.031 | pictilisib -0.027 | crizotinib -0.058 | [1] -0.015 | duvelisib -0.017 | gandotinib -0.127 | tozasertib 0.011 | doramapimod 0.004 | bafetinib -0.034 | [2] 0.027 | nilotinib -0.01 | [3] 0 | dasatinib -0.045 | [4] 0.002 | [5] 0 | quisinostat -0.017 | tipifarnib -0.024 | [6] 0.03 | [7] 0.02 | [8] -0.003

VPS54 (UniProt Q9P1Q0)
active: quisinostat -0.409
inactive: lapatinib -0.018 | pictilisib 0.068 | crizotinib -0.296 | [1] -0.263 | duvelisib -0.012 | gandotinib 0.399 | tozasertib 0.047 | doramapimod 0.066 | bafetinib 0.431 | [2] 0.395 | nilotinib 0.013 | [3] -0.041 | dasatinib -0.112 | [4] 0.205 | [5] 0.146 | tipifarnib -0.111 | [6] 0.065 | [7] 0.089 | [8] -0.121

ZMYND8 isoform 19 (UniProt Q9ULU4)
inactive: lapatinib -0.017 | pictilisib -0.044 | crizotinib -0.109 | [1] -0.105 | duvelisib -0.006 | gandotinib 0.092 | tozasertib 0.035 | doramapimod 0.001 | bafetinib -0.028 | [2] 0.049 | nilotinib -0.011 | [3] -0.056 | dasatinib -0.019 | [4] 0.022 | [5] 0.036 | quisinostat -0.073 | tipifarnib -0.025 | [6] -0.004 | [7] 0.009 | [8] 0.043

ZMAT2 (UniProt Q96NC0)
UniProt Q96NC0, sequence (Q96NC0 whole entry, looked up): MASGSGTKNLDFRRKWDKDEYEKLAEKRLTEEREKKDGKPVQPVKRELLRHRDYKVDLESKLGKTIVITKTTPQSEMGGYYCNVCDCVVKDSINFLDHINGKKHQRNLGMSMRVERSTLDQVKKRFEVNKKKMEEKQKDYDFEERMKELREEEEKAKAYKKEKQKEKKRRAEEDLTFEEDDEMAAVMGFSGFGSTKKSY
inactive: lapatinib 0.006 | pictilisib 0.003 | crizotinib -0.005 | [1] 0.02 | duvelisib -0.034 | gandotinib -0.035 | tozasertib -0.028 | doramapimod 0.042 | bafetinib 0.053 | [2] -0.043 | nilotinib -0.014 | [3] 0.037 | dasatinib 0.022 | [4] 0.027 | [5] 0.033 | quisinostat -0.066 | tipifarnib -0.013 | [6] -0.044 | [7] 0.002 | [8] -0.03

XAB2 (UniProt Q9HCS7)
UniProt Q9HCS7, sequence (Q9HCS7 whole entry, looked up): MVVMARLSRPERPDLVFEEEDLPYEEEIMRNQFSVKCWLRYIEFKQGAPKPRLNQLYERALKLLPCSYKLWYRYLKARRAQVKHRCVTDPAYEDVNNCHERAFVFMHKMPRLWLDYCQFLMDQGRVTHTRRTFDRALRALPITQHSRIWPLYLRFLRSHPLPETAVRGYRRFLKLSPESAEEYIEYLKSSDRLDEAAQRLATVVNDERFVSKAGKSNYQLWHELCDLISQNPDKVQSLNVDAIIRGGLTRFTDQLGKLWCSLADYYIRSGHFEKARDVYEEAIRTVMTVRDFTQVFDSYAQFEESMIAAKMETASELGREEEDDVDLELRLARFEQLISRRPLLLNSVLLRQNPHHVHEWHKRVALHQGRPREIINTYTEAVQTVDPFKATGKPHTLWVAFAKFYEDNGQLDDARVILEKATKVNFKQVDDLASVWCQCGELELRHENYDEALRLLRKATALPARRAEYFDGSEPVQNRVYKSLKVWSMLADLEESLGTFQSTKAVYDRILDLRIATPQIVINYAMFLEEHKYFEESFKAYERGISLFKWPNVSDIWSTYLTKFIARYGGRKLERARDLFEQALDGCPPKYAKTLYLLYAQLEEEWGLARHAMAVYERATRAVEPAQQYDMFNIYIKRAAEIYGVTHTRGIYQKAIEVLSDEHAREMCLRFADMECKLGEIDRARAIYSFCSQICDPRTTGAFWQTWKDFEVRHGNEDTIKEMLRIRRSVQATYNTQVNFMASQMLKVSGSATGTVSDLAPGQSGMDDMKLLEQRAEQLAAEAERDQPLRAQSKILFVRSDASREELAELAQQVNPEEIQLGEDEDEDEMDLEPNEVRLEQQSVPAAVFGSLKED
inactive: lapatinib -0.02 | pictilisib -0.051 | crizotinib -0.096 | [1] 0.025 | duvelisib 0.038 | gandotinib -0.055 | tozasertib -0.073 | doramapimod 0.01 | bafetinib 0.065 | [2] 0.028 | nilotinib 0.032 | [3] -0.002 | dasatinib -0.051 | [4] 0.048 | [5] 0.017 | quisinostat 0.106 | tipifarnib -0.046 | [6] 0.046 | [7] -0.025 | [8] -0.01
